Screens: PubChem BioAssay, National Center for Advancing Translational Sciences (NCATS)
Pf Dd2 inh: Plasmodium falciparum Dd2 growth inhibition; P. falciparum Dd2 growth, SYBR Green, 72 h; Potency, µM (top dose mostly 28.9 µM), for inactives: top-dose activity, negative = inhibition, hits mostly inhibitors; hit rate 4.3% among 120,000; active means well fitted inhibition curve with a large enough effect;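 further: plate controls were DMSO vehicle for no effect and reference drug for full effect; nearly all actives have a fitted effect of over 65% in size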
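Infected erythrocytes (Dd2, 0.3% parasitemia, 2.5% hematocrit final) are added to compound in RPMI-1640/Albumax II medium, grown 72 h at 37C in low oxygen, then lysed with saponin/Triton-X containing SYBR Green and read by fluorescence.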
* hit, by the source's call; [ ] = dose if it differs, or a comment. Shown is part of a subset that was picked to be rich in hits. Potency means the concentration at half of the fitted maximal effect.

Screening CC(=O)NCCC(=O)N1Cc2ccccc2CC2(CCN(CC3CCOCC3)CC2)C1 returned Pf Dd2 inh 16%.
For O=c1n(CC2CC2)nc2n1CCN(S(=O)(=O)c1cnc[nH]1)CC2 the results were Pf Dd2 inh 2%.
For Cc1nn(-c2ccccc2)c(Oc2ccc(F)cc2F)c1CCC(=O)NC1CC1 the results were Pf Dd2 inh -23%.
Screening Cc1cccn2c(Nc3ccccc3)c(-c3ccc(N4CCOCC4)cc3)nc12 returned Pf Dd2 inh inactive.
`CN(C)CCNC(=O)c1ccc2c(c1)C1(CCCN(CC3CC3)C1)CN2C` (stereo not drawn) gave Pf Dd2 inh -27%[44.1 µM].
`CN1C(=O)CCC2(CNC(=O)c3cn[nH]c3-c3ccccc3)CCC=C12` (stereo not drawn) gave Pf Dd2 inh 16%.
`CC(=O)N1CCCn2nc(C)c(-c3ccccc3OCc3ccccc3)c21` gave Pf Dd2 inh inactive.
For COc1ccc(NC(=O)CCCSc2nc(-c3ccco3)cc(C(F)(F)F)n2)cc1 the results were Pf Dd2 inh 85%.
COc1ccc(CN2CCc3nc(C4CC4)nc(-c4ccc(O)cc4)c3CC2)cc1 was read as Pf Dd2 inh 4µM*.
CCc1ccccc1Nc1cc(C(=O)NCCCN(C)C2CCCCC2)c2ccccc2n1 was read as Pf Dd2 inh -15%.
Cc1noc(-c2ccc3c(c2)OCO3)c1C(=O)NCCCc1ccccc1 was read as Pf Dd2 inh -17%.
CN1C(=O)CS(=O)(=O)C12CCN(C(=O)c1ccnn1C)CC2 was read as Pf Dd2 inh 4%.
Screening COc1ccc(CCC(=O)NCC(=O)N2CCCCCNC(=O)CC2c2ccccc2)cc1 (stereo not drawn) returned Pf Dd2 inh inactive.
Cc1ccc(C(=O)N[C@@H]2CN(c3ccncn3)C[C@H]2CN(C)C)cn1 was read as Pf Dd2 inh inactive.
`CCN(CC)CC(=O)N1CCC(C(=O)Nc2ccc(-c3nc4ccccc4o3)cc2)CC1` gave Pf Dd2 inh 10µM*.
Screening O=C1NC(=NC2CCCC2)C2(CCCN(Cc3ccccc3)C2)N1c1cc(F)cc(F)c1 (stereo not drawn) returned Pf Dd2 inh -22%.
COc1ccc(C(=O)N2CCC3(CC2)OCC(C(=O)NC2CC2)N3C(=O)c2ccccc2)cc1OC (stereo not drawn) was read as Pf Dd2 inh -12%.
`CCNC(=O)C1(c2ccc(NC(=O)C(C)C)cc2)CCCCC1` gave Pf Dd2 inh -13%.
For Cc1noc(C)c1C(=O)N1CCN(c2cc(Cl)ncn2)C(=O)C1 the results were Pf Dd2 inh -21%.
COc1ccc(C(=O)NC2CCN(C(=O)c3cc4c(=O)[nH]c(C)cn4n3)CC2)cc1 was read as Pf Dd2 inh inactive.
`CN1CCC(NC(=O)C(C)(C)Oc2nn(CCOc3ccccc3)c3ccccc23)CC1` gave Pf Dd2 inh inactive.
O=C(C[C@@H]1CCNC[C@@H]1Cc1cc(-c2ccccc2)on1)NCCN1CCOCC1 was read as Pf Dd2 inh -2%[44.1 µM].
`Cc1noc(-c2cn(C3CCN(C(=O)c4cccc(Cl)c4)C3)nn2)n1` (stereo not drawn) gave Pf Dd2 inh -19%.
`Cc1cc(C)c(CNC(=O)c2nc(-c3cnn(C)c3)cc3c2ccn3C)c(=O)[nH]1` gave Pf Dd2 inh inactive.
`Cc1ncccc1C(=O)N1CCCN(Cc2ccncc2)C(c2ccccc2)CC(=O)NCC1` (stereo not drawn) gave Pf Dd2 inh 11µM*.
Screening FC(F)(F)CN1C2CCC1CN(c1nncc3ccccc13)C2 returned Pf Dd2 inh -21%.
For Cc1ccc(C(=O)N2CCC3(CC2)C(=O)N(CC(=O)N(C)C)CN3c2ccccc2)cc1 the results were Pf Dd2 inh inactive.
`COC(=O)CNC(=O)C1c2ccccc2C(=O)N(Cc2ccccc2)C12CCCC2` (stereo not drawn) gave Pf Dd2 inh -4%.
`c1cc2nc(C3CCNC3)[nH]c2cn1` (stereo not drawn) gave Pf Dd2 inh inactive.
For Cc1ccc(CN2CCn3c(nn(-c4ccncc4)c3=O)C2)cc1 the results were Pf Dd2 inh -28%[44.1 µM].
For COc1ccc(OC)c(CN2CC(Oc3ccccc3C(=O)NCc3ccccc3)C2)c1 the results were Pf Dd2 inh 1.8µM*.
Screening COC(=O)c1ccc(Cl)cc1NC(=O)N(Cc1ccc(C)o1)C1CCN(C(C)=O)CC1 returned Pf Dd2 inh -21%.
For Cc1nn2c(c1-c1ccccc1Oc1ccccc1)N(C(=O)Cc1ccc(O)cc1)CCC2 the results were Pf Dd2 inh 8.9µM*.
`O=C(C1CC(=O)N(c2ccc(F)c(Cl)c2)C1)N1CCc2c(nc[nH]c2=O)C1` (stereo not drawn) gave Pf Dd2 inh 2%.
Screening CC(=O)Nc1ccc(NC(=O)c2cccc(CN3CCCC(C#N)C3)c2)cc1 (stereo not drawn) returned Pf Dd2 inh -10%.
For CC(C)CCN1CCC2(C1)C(=NC1CCCC1)NC(=O)N2c1cc(F)cc(F)c1 (stereo not drawn) the results were Pf Dd2 inh 8.9µM*.
COc1ccc2nc(C[C@@H]3C[C@@H](C(C)C)[C@H](CNCc4ccccc4OC)C=C3C)[nH]c2c1 was read as Pf Dd2 inh 1.3µM*.
Cc1ccc2c(C)c(C(=O)N3CCN(c4ccccc4)C(=O)C3)oc2c1C was read as Pf Dd2 inh 10%.
For Cn1cc(S(=O)(=O)N2CCCCCC2)cc1C(=O)NCc1ccc(F)cc1 the results were Pf Dd2 inh -5%.
Screening COc1ccc(-c2cc(C[C@H]3CNCC[C@H]3CC(=O)NCc3ccc(OC)c(OC)c3)no2)cc1 returned Pf Dd2 inh inactive.
`COCc1nc(C2CCN(C(=O)NC3CCCCC3)C2)no1` (stereo not drawn) gave Pf Dd2 inh -1%.
CCCOc1cc(C)c2c(c1C)C[C@H](C(C)C(=O)N1CCN(CCO)CC1)CC2 (stereo partly drawn) was read as Pf Dd2 inh inactive.
`Cc1cc(C)c2oc(-c3cccc(NC(=O)c4ccc(Br)o4)c3)nc2c1` gave Pf Dd2 inh 41%.
Screening COc1cccc(NC(=O)N[C@H]2[C@H](O)[C@@H](N3CCN(C)CC3)[C@@H]3OC[C@H]2O3)c1 returned Pf Dd2 inh -10%[44.1 µM].
For Cc1ccccc1-c1ccc2n(c1=O)C[C@H]1C[C@@H]2CN(C(=O)Nc2ccc(Cl)cc2)C1 the results were Pf Dd2 inh -14%[44.1 µM].
Cc1cc(CNC(=O)[C@@H]2CCC[C@@H](NC(=O)c3ccc(C#N)cc3)CN(C)C(=O)C2)no1 was read as Pf Dd2 inh -15%.
Screening O=C(C1CCCN(c2cnn(Cc3ccccc3)c(=O)c2)C1)N1CCCC1 (stereo not drawn) returned Pf Dd2 inh inactive.
Screening COc1ccc(C(=O)NCc2ccnc3[nH]ccc23)cc1 returned Pf Dd2 inh -8%[44.1 µM].
For O=C(Nc1ccc(F)cc1F)N[C@H]1[C@H]2CCO[C@H]2[C@@H]1N1CCCCC1 the results were Pf Dd2 inh -15%.
`CC1=C[C@@H](CN(CC2CC2)CC2CC2)[C@H](C(C)C)C[C@H]1Cc1nc2ccncc2[nH]1` gave Pf Dd2 inh -1%[44.1 µM].
`O=C(C[C@@H]1CCNC[C@@H]1Cc1cc(COc2ccccc2)on1)NC1CCCCC1` gave Pf Dd2 inh -12%[44.1 µM].
COc1ccccc1Nc1c2c(nc3ccc(NC(=O)c4cccc(F)c4)cc13)CCCC2 was read as Pf Dd2 inh 3.2µM*.
`O=C(c1ccc(Cl)cc1)N1CC2(CCN(C3COC3)C2)Cc2ccccc21` (stereo not drawn) gave Pf Dd2 inh -23%.
Cc1ccc(CSc2nc(-c3ccccc3C)nc3c2Cc2c(CO)cnc(C)c2O3)cc1 was read as Pf Dd2 inh 5µM*.
`Fc1cccc(CN2CCCC3(CCN(c4cnccn4)C3)C2)c1F` (stereo not drawn) gave Pf Dd2 inh -4%.
Cc1cc2nc3n(c(=O)c2n1CC(=O)Nc1ccc(F)cc1F)CCC3 was read as Pf Dd2 inh inactive.
